From PubChem BioAssay
This is a sample that favours compounds with a hit; in the whole collection about 1.6% have one here.
S1P3 antag = antagonists of human S1P3 receptor; Q99500; CHO S1P3 NFAT-BLA reporter, FRET fluorescence, antagonist mode; inhibition, % at 4.98 µM; 170,000 tested, 0.27% active; AID 485;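 active means inhibition above the plate cutoff, the mean inhibition of test wells on that plate plus 3 SD, cut at about 28% in these data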;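 further: cells challenged with S1P at its EC80 of 0.8 µM; blue over green emission ratio from cleaved BLA substrate after 4 h stimulation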
S1P4 agonist = agonists of human S1P4 receptor; activation, % at 4.98 µM; O95977; S1P4-expressing cell line, agonist reporter assay; AID 1509; 220,000 tested, 0.35% active; in the data active means activation above about 11%
Target sequence (O95977 whole entry, looked up): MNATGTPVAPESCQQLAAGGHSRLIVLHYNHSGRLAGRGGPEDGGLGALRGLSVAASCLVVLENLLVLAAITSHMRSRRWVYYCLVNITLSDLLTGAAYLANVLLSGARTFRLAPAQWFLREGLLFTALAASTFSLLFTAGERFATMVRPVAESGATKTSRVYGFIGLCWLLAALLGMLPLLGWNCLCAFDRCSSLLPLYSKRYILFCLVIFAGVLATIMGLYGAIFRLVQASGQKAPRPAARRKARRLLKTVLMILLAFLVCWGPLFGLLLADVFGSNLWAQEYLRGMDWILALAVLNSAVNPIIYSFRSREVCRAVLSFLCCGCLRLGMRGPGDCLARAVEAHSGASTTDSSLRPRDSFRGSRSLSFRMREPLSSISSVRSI
p97 ATPase inh = blocks human p97 ATPase activity. inhibition, % at 8 µM. recombinant p97 ATPase, Kinase-Glo ATP luminescence, 3 h. 220,000 tested, 0.42% active. P55072. AID 1481; in the data active means inhibition above about 15%
S1P4 antagonist = human S1P4 receptor antagonism; O95977; S1P4-expressing cells, antagonist mode, reporter read-out; inhibition, % at 4.98 µM; 220,000 tested, 0.26% active; AID 1510; in the data active means inhibition above about 29%
Arbovirus anti = antivirals against arbovirus infection; AID 1251; inhibition, % at 10 µM; arbovirus infection cell-based antiviral screen; 200,000 tested, 0.37% active; in the data active means inhibition above about 30%
Redox H2O2 prof = compounds producing H2O2 with reducing agent – biochemical, NIH compound library profiling, artefact control for MLSCN library redox annotation, primary screen. DTT-dependent redox cycling H2O2, phenol red/HRP absorbance; 100% = 100 µM peroxide control, 0% = buffer. activation, % at 10 µM. 200,000 tested, 0.03% active. AID 878;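 active means activation of at least 50% relative to the plate's high and low controls in the primary single-dose screen; inactive means activation below 50%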;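 further: compound incubated with DTT at 0.8 mM final as the reducing agent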
p97 confirm = confirmation of human p97 ATPase inhibitors; shares compounds with p97 ATPase inh; recombinant p97 ATPase, Kinase-Glo ATP luminescence; inhibition, % at 8 µM; 760 tested, 44% active; AID 1517;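 active means percent inhibition of p97 ATPase above a set limit, the primary screen's mean plus 3 SD, cut at about 15% in these data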
Numbers stand for hits; n = inactive; x = no result shown; ! = not active in a repeat.

SMILES	S1P3 antag	S1P4 agonist	p97 ATPase inh	S1P4 antagonist	Arbovirus anti	Redox H2O2 prof	p97 confirm
NS(=O)(=O)c1ccc(CCNC(=O)CCCn2c(=O)[nH]c3ccc(Br)cc3c2=O)cc1	n	n	26.3	n	n	n	n
C#CCOCCOCCOCCNc1nc(N2CCN(C(=O)[C@H](Cc3ccc(O)cc3)n3cc([C@@H](N)C(C)CC)nn3)CC2)nc(N2CCN(C(=O)[C@H](Cc3cc4ccccc4[nH]3)n3cc([C@@H](N)C(C)CC)nn3)CC2)n1 (stereo partly specified)	n	n	25	n	n	n	n
O=C(Nc1ccccc1C(=O)N1CCN(c2ccccc2)CC1)c1ccco1	n	n	n	n	n	n	x
COc1ccc(CCNC(=O)c2cc(-c3ccc(Cl)c(Cl)c3)oc2C)cc1	n	n	n	n	n	n	x
COc1ccc(-c2nc3c4ccccc4ccn3c2C=O)cc1	n	n	15.3	n	n	n	n
CCS(=O)(=O)Nc1c(C(=O)OC)[nH]c2ccccc12	n	n	n	n	n	n	x
c1coc(-c2nc(-c3ccco3)c(-c3ccco3)nc2-c2ccco2)c1	x	n	40	n	n	n	n
Cc1ccc(CNC(=O)COC(=O)Cn2nc(C)c([N+](=O)[O-])c2C)cc1	n	n	n	n	n	n	x
O=[N+]([O-])c1ccc(C(O)C(CO)NC(=S)Nc2ccccc2)cc1 (stereo unspecified)	n	n	15.7	n	x	x	n
NC(=S)N/N=C/c1coc2ccc(O)cc2c1=O	n	n	15.4	n	x	x	n
Cc1cc(C(=O)Cn2nc(C(=O)O)c3ccccc3c2=O)c(C)n1-c1ccc(F)cc1	n	n	n	n	n	n	x
C#CCOCCOCCOCCNc1nc(N2CCN(C(=O)[C@H](Cc3cc4ccccc4[nH]3)n3cc([C@@H](N)C(C)CC)nn3)CC2)nc(N2CCN(C(=O)[C@H](Cc3cc4ccccc4[nH]3)n3cc([C@@H](N)Cc4ccc(O)cc4)nn3)CC2)n1 (stereo partly specified)	n	n	17	n	n	n	26
NC(=O)N/N=C/c1cc(Br)ccc1OC(=O)c1ccccc1	n	n	15.7	n	n	n	22.8
COc1cc(OC)nc(Oc2cc(/C=N/O)ccc2OC)n1	n	n	n	n	n	n	x
CCNC(=O)Oc1ccc[nH]c1=O	n	n	17.1	n	x	x	n
CCOC(=O)c1cc2c(=O)n3ccccc3nc2n(CCCOC)c1=NC(=O)c1cccnc1	x	n	n	n	n	n	x
CCc1cccc(OCC(=O)Nc2ccc(S(=O)(=O)Nc3onc(C)c3C)cc2)c1	n	n	n	n	n	n	x
COc1ccccc1CCn1cnc2c3cc(C)ccc3n(C)c2c1=O	n	n	n	n	n	n	x
COc1ccccc1Nc1nc(NCc2ccco2)nc(N)c1[N+](=O)[O-]	n	n	15.6	n	x	x	20.7
CC1CCCC(NCC(O)COC(c2ccc(F)cc2)c2ccc(F)cc2)C1C (stereo unspecified)	n	n	15.2	n	n	n	n
COCCCNc1nc2nonc2nc1N1CCN2CCCC2C1 (stereo unspecified)	n	n	15.5	n	x	x	n
CC1=NN(c2nc(-c3ccc(Cl)cc3)cs2)C(=O)C1	x	n	16	n	42	n	n
CC(C)OC(=O)CSc1n[nH]c(-c2cccnc2)n1	n	n	15.3	n	n	n	n
Cc1cc(O)c(C=O)c2c1C(=O)Oc1c(CO)c(O)c3c(c1O2)C(O)OC3=O (stereo unspecified)	n	n	64	n	n	n	24
CC1=NN(c2ccccc2)C(=O)/C1=C/c1cccs1	n	n	17.3	n	n	n	n
SMILES	S1P3 antag	S1P4 agonist	p97 ATPase inh	S1P4 antagonist	Arbovirus anti	Redox H2O2 prof	p97 confirm
CC1CCc2nc(N)c(C#N)c(-c3cccnc3)c2C1 (stereo unspecified)	x	n	25.7	n	n	n	n
CCC(=O)N(C)CCc1cc2c(c(OC)c1/C=N/NC(=O)c1ccc(Br)cc1)OCO2	n	n	n	n	n	n	x
Cn1cnc(S(=O)(=O)Nc2ccccc2C(=O)NCC2CC2)c1	n	n	n	n	x	x	x
O=C(Nc1cccc2nsnc12)c1ccc(-c2cccc(Cl)c2)o1	x	n	17.5	n	n	n	n
O=C1CC(=O)N(c2cccc(F)c2)N1	n	n	21.9	n	n	n	n
CCC(NC(=O)Nc1ccc(O)cc1)(C(F)(F)F)C(F)(F)F	x	n	36.9	n	n	n	n
CC(=O)c1ccc2c(c1)C1C=CCC1C(C(=O)O)N2 (stereo unspecified)	n	n	20.2	n	n	n	29.9
Cc1ccc(NC(=S)NC(CO)C(O)c2ccc([N+](=O)[O-])cc2)cc1 (stereo unspecified)	n	n	n	n	n	n	x
C#CCOCCOCCOCCNc1nc(N2CCN(C(=O)C(Cc3cc4ccccc4[nH]3)n3cc(C(N)Cc4ccc(O)cc4)nn3)CC2)nc(N2CCN(C(=O)C(Cc3cc4ccccc4[nH]3)n3cc(C(N)Cc4ccc(O)cc4)nn3)CC2)n1 (stereo unspecified)	n	n	22	n	n	n	26
O=C(O)CSc1c(-c2ccccc2)[nH]c2ccccc12	n	n	15.5	n	n	n	16.7
O=c1c(O)cccc2cc(O)c(O)c(O)c12	n	n	38	n	x	x	45
Cn1c2ccc(F)cc2c2ncn(CC3CCCO3)c(=O)c21 (stereo unspecified)	n	n	n	n	x	x	x
CC(CCc1ccccc1)NC(=O)COC(=O)C12CC3CC(CC(Br)(C3)C1)C2 (stereo unspecified)	n	n	n	n	n	n	x
Oc1ccc(Cl)cc1/C=C/c1ccc2cccc(O)c2n1	n	n	31	n	n	n	22
COCCCNC(=O)c1ccc2c(=O)n(Cc3ccc(OC)cc3)c(=O)[nH]c2c1	n	n	n	n	n	n	x
Cc1ccc(-c2nc(Nc3ccc(N4CCOCC4)cc3)c3ccccc3n2)cc1	n	n	15	n	x	x	n
C=CCn1c(SCC(=O)NCc2ccco2)nc2ccccc2c1=O	n	n	15.3	n	n	n	n
O=C(OCn1ncc(Cl)c(Cl)c1=O)c1ccc(C(F)(F)F)cc1	x	n	n	n	n	n	x
